Data as given in PubChem BioAssay.
Active and inactive are the calls of the source.

Key:
[1] = compound effects on lung adenocarcinoma cell viability – A549, calcein-AM fluorescence, 48 h, basal, profiling panel (AID 1162); conditions: higher = more signal
[2] = compound effects on differentiated 3T3-L1 adipocyte viability – cell-based, 3T3-L1 adipocytes, calcein-AM fluorescence, 48 h, basal, profiling panel (AID 1163); conditions: 3T3-L1 adipocytes viability, higher = more signal
[3] = compound effects on hepatocellular carcinoma cell viability – HepG2, calcein-AM fluorescence, 48 h, basal, profiling panel (AID 1164); conditions: higher = more signal
[4] = compound effects on multiple myeloma cell viability – MM1S, calcein-AM fluorescence, 48 h, basal, profiling panel (AID 1165); conditions: higher = more signal
[5] = calcein-AM signal in unstimulated myeloma cells – cell-based, calcein-AM fluorescence, 48 h, PK04 Diversity Set, profiling panel (AID 1166); conditions: RPMI8226 myeloma viability, higher = more signal;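 further: cells grown under basal conditions without added stimulus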
[6] = JC-1 mitochondrial signal, unstimulated HepG2 cells – cell-based, JC-1 fluorescence, 24 h, 100 nL compound, profiling panel (AID 1167); conditions: HepG2 mitochondrial potential, higher = more signal
[7] = JC-1 mitochondrial signal, unstimulated adipocytes – cell-based, JC-1 fluorescence, 3T3-L1 adipocytes, 24 h, 100 nL compound, profiling panel (AID 1168); conditions: JC-1 mitochondrial fluorescence, higher = more signal, called active from +8 up or from −8 down
[8] = JC-1 mitochondrial signal, unstimulated myeloma cells – cell-based, JC-1 fluorescence, RPMI8226, 24 h, 100 nL compound, profiling panel (AID 1169); conditions: JC-1 mitochondrial potential fluorescence, higher = more signal
[9] = JC-1 mitochondrial signal, unstimulated MM1S myeloma – cell-based, JC-1 fluorescence, 24 h, 100 nL compound, profiling panel (AID 1170); conditions: MM1S mitochondrial potential, higher = more signal
[10] = resazurin metabolic signal in A549 cells – cell-based, resazurin fluorescence, 24 h, PK04 Diversity Set, profiling panel (AID 1171); conditions: A549 viability, higher = more signal, called active from +8 up or from −8 down
Further: test concentration not given here.

| Compound | z-score [1] | z-score [2] | z-score [3] | z-score [4] | z-score [5] | z-score [6] | z-score [7] | z-score [8] | z-score [9] | z-score [10] |
| --- | --- | --- | --- | --- | --- | --- | --- | --- | --- | --- |
| C=CCNC(=O)[C@@H]1[C@H]2C(=O)O[C@H](c3ccccc3)[C@H](c3ccccc3)N2[C@H](c2ccccc2OCCO)[C@@]12C(=O)N(C(=O)OCCOC)c1ccc(C#CCNC(N)=O)cc12 | 0.843 | 0.595 | 0.886 | 0.765 | 0.425 | 0.766 | 0.586 (inactive) | 0.159 | -0.341 | -0.768 (inactive) |
| C=C(COC)/C(=C/C[C@@H](OC(C)=O)c1ccc(OCCO)cc1)c1cc(C(=O)OC)ccc1OC | -0.534 | -0.0502 | -0.0182 | -1.25 | -0.648 | 0.592 | -0.512 (inactive) | -0.729 | -0.723 | 0.916 (inactive) |
| COC(=O)[C@@]1(Cc2ccc(F)cc2)[C@H]2c3cc(C(=O)N(C)C)n(CC4CC4)c3C[C@H]2CN1C(=O)c1ccccc1 | -0.654 | 0.128 | -0.0517 | -2.21 | -3.32 | 1.41 | -0.708 (inactive) | -0.858 | -1.21 | -1.38 (inactive) |
| O=C1C[C@]2(c3ccc([N+](=O)[O-])cc3)C(=O)N(CCN3CCOCC3)c3cc(CO)ccc3[C@H]2N1C1CCCCC1 | 0.648 | 0.239 | 1.87 | -0.121 | 0.346 | 0.756 | 0.155 (inactive) | 0.0691 | -0.509 | -1.17 (inactive) |
| COCCOC(=O)N1C(=O)[C@@]2(c3cc(C#CC4=CCCCC4)ccc31)[C@H](C(=O)N1CCc3cc(OC)c(OC)cc3C1)[C@H]1C(=O)O[C@H](c3ccccc3)[C@H](c3ccccc3)N1[C@@H]2c1ccc(OCCO)cc1 | -0.989 | 0.847 | -1.2 | -1.84 | -0.691 | -0.207 | 1.22 (inactive) | -0.621 | -0.968 | 0.531 (inactive) |
| COc1ccc(C(O)C2C=CC3C(=O)N(C)C(=O)C3N2N2CCCCC2)c2ccccc12 (stereo not given) | -1.01 | -1.14 | -0.086 | -0.142 | 0.768 | -0.874 | -1.08 (inactive) | -0.0496 | 0.028 | -0.825 (inactive) |
| N#Cc1ccc(NN2C(C(O)c3c(F)cccc3Cl)C=CC3C(=O)N(c4ccccc4)C(=O)C32)cc1 (stereo not given) | 0.212 | -0.684 | 0.0972 | -0.0928 | -0.91 | -1.41 | -1.82 (inactive) | -0.275 | -0.0893 | -0.0273 (inactive) |
| C#CCN(CC1=CCCCC1)[C@H](c1ccccc1Br)[C@@H](O)Cc1ccccc1 | -0.101 | 0.109 | 0.455 | -2.26 | -4 | -1.05 | -0.352 (inactive) | -1.08 | -0.635 | 1.2 (inactive) |
| CCOC(=O)C1=CCC(c2ccccc2)N(S(=O)(=O)CC[Si](C)(C)C)C1 (stereo not given) | -0.557 | -0.047 | 0.413 | -1.76 | 0.582 | 4.48 | -0.0119 (inactive) | -0.119 | -1.66 | 0.866 (inactive) |
| C=CC[C@@]1(C(N)=O)N=C(c2ccc(OCCCO)cc2)O[C@@H]1c1ccccc1CN=[N+]=[N-] | 0.0465 | 1.69 | 0.0287 | 0.204 | -0.189 | -2.45 | -0.337 (inactive) | -0.231 | -1.79 | -0.29 (inactive) |
| C=CCNC(=O)[C@H]1[C@@H]2C(=O)O[C@@H](c3ccccc3)[C@@H](c3ccccc3)N2[C@@H](c2ccccc2OCCO)[C@]12C(=O)Nc1ccc(C#CC3=CCCCC3)cc12 | -1.64 | 1.04 | -4.21 | -3.35 | -4.07 | -1.84 | 2.75 (inactive) | -0.853 | -1.84 | -1.27 (inactive) |
| C=CCN1C(=O)[C@@]2(O[C@@H](CCO)[C@H]([Si](C)(C)c3ccc(OC)cc3)[C@H]2C)c2cc(NC(=O)c3ccc(OC)cc3)ccc21 | -0.52 | -0.196 | -4.47 | -2.73 | -4.36 | -1.69 | 1.58 (inactive) | -1.02 | -1.97 | -2.27 (inactive) |
| COC(=O)C(CC#Cc1ccc2c(c1)[C@]1(C(=O)N2)[C@H](C(=O)O)[C@H]2C(=O)O[C@H](c3ccccc3)[C@H](c3ccccc3)N2[C@@H]1c1ccc(O)cc1)C(=O)OC | -0.389 | -0.405 | 0.0982 | -0.0724 | -0.263 | -2.08 | -0.269 (inactive) | -0.28 | -0.331 | 0.831 (inactive) |
| CCOC(=O)C[C@H]1[C@H](OC(=O)Cc2ccc3c(c2)OCO3)[C@@H](NC(=O)c2ccc(-c3ccccc3)cc2)c2cc(OCCCO)ccc2N1C(=O)Cc1ccc(OC)cc1 | 2.24 | 0.53 | 1.09 | 0.704 | 1.1 | 2.33 | 0.242 (inactive) | 0.679 | -1.03 | -0.0841 (inactive) |
| CC(C)(C)C(=O)N[C@@H](c1ccc(Cl)cc1)[C@]1(C)C[C@H]1C1CCCCC1 | -1.07 | 0.459 | -0.492 | -1.22 | -1.43 | 4.37 | -0.594 (inactive) | -0.533 | 0.162 | -0.466 (inactive) |
| O=C1O[C@H](c2ccccc2)[C@H](c2ccccc2)N2[C@H]1[C@@H](C(=O)NC[C@H](O)c1ccccc1)[C@]1(C(=O)Nc3ccccc31)[C@H]2c1ccc(OCCO)cc1 | -0.425 | 1.61 | -1.41 | -2.53 | -3.09 | -2.29 | 1.95 (inactive) | -1.21 | -1.21 | -0.333 (inactive) |
